# Test results taken from the antibiotic and cytotoxicity screens of Wong et al. (2023).
# Hit rate of the full screen: of about 39,000 compounds, about 1,500 (3.8%) were called active. The list comes from a sample in which actives are over-represented; it also holds similar structures and randomly drawn compounds.
# Tested on: HSkMC (human skeletal muscle cells)
# Assay: cytotoxicity call (relative viability < 0.9)
# Conditions: 10 µM
row,Structure (SMILES),cytotoxicity call
1,C[C@@H]1CN([C@H](C)CO)C(=O)c2cc(NS(=O)(=O)c3ccc(F)cc3)ccc2O[C@H]1CN(C)Cc1ccc(Cl)c(Cl)c1,active
2,Cc1noc(C)c1S(=O)(=O)Nc1ccc2c(c1)C(=O)N([C@H](C)CO)C[C@H](C)[C@@H](CN(C)Cc1ccc(Cl)c(Cl)c1)OCCCC[C@H](C)O2,inactive
3,COc1ccc2c3c([nH]c2c1)[C@@H](CO)N(C[C@]13CN(CCc2ccccc2)C1)C(=O)CN1CCOCC1,inactive
4,C[C@@H]1CCCCO[C@@H](CN(C)C(=O)Cc2ccccc2)[C@@H](C)CN([C@@H](C)CO)C(=O)c2cc(NC(=O)Nc3ccc(C(F)(F)F)cc3)ccc2O1,inactive
5,CCCCn1c(-c2ccccc2)nc(-c2ccccc2)c1CN(Cc1ccc2c(c1)OCO2)Cc1ccc2c(c1)OCO2,inactive
6,O=C(C[C@@H]1C[C@@H]2c3cc(NC(=O)c4ccc5c(c4)OCO5)ccc3O[C@@H]2[C@@H](CO)O1)NCc1ccc(Oc2ccccc2)cc1,active
7,CN(C)S(=O)(=O)Nc1cccc(N)c1,inactive
8,COC(=O)C(CC#Cc1ccc2c(c1)[C@]1(C(=O)N2)[C@H](c2ccc(OCCO)cc2)N2[C@H](c3ccccc3)[C@H](c3ccccc3)OC(=O)[C@H]2[C@@H]1C(=O)N1CCc2cc(OC)c(OC)cc2C1)C(=O)OC,inactive
9,O=C(C[C@@H]1C=C[C@@H](NC(=O)c2cccc(F)c2)[C@H](CO)O1)NCCN1CCCC1,inactive
10,C[C@H](CO)N1C[C@H](C)[C@H](CN(C)Cc2ccc(-c3ccccc3)cc2)Oc2c(NC(=O)Nc3ccc(F)cc3)cccc2C1=O,inactive
11,CCOC(=O)c1c(CN2CCN(CCOCCO)CC2)n(-c2ccccc2)c2cc(Br)c(O)cc12,inactive
12,C[C@@H]1CN([C@H](C)CO)C(=O)c2cc(NC(=O)Nc3cccc4ccccc34)ccc2O[C@@H](C)CCCCO[C@@H]1CN(C)Cc1ccc2c(c1)OCO2,active
13,Cc1noc(C)c1NC(=O)Nc1cccc2c1O[C@@H](CN(C)C(=O)NC(C)C)[C@@H](C)CN([C@H](C)CO)C2=O,inactive
14,Nc1ncnc2c1c(I)cn2[C@H]1O[C@@H](CO)[C@@H](O)[C@@H]1O,inactive
15,C[C@@H]1CCCCO[C@H](CN(C)Cc2ccccc2)[C@@H](C)CN([C@@H](C)CO)C(=O)c2cc(NC(=O)CCC(F)(F)F)ccc2O1,inactive
16,COc1ccc(NC(=O)Nc2ccc3c(c2)C(=O)N([C@H](C)CO)C[C@@H](C)[C@H](CN(C)Cc2ccc(Cl)c(Cl)c2)OCCCC[C@@H](C)O3)cc1,active
17,CC1(COc2ccc3c(c2)ncn3-c2ccc3cccc(N4CCC(N)CC4)c3n2)COC1,active
18,COc1ccc(CN(C)C[C@@H]2OCCCC[C@@H](C)Oc3ccc(NC(=O)Nc4ccc(C(F)(F)F)cc4)cc3C(=O)N([C@@H](C)CO)C[C@@H]2C)cc1,active
19,C[C@@H]1CN([C@@H](C)CO)C(=O)c2cccc(NC(=O)C3CCOCC3)c2O[C@H]1CN(C)Cc1ccncc1,inactive
20,Nc1ncnc2c1ncn2[C@H]1O[C@@H](CO)[C@H](O)[C@@H]1O,inactive
21,C[C@@H]1CCCCO[C@@H](CN(C)C(=O)Nc2ccc(C(F)(F)F)cc2)[C@H](C)CN([C@H](C)CO)C(=O)c2cc(NC(=O)Cc3ccccc3)ccc2O1,inactive

row,Structure (SMILES),cytotoxicity call
1,C[C@H](CO)N1C[C@H](C)[C@@H](CN(C)S(=O)(=O)c2cn(C)cn2)Oc2c(NC(=O)C3CCOCC3)cccc2C1=O,inactive
2,C[C@@H]1CCCCO[C@@H](CN(C)S(=O)(=O)c2cccs2)[C@H](C)CN([C@H](C)CO)C(=O)c2cc(NC(=O)CCC(F)(F)F)ccc2O1,inactive
3,CCS(=O)(=O)Nc1ccc2c(c1)C(=O)N(C)[C@@H]1CC[C@H](CC(=O)NCCCN3CCOCC3)O[C@H]1CO2,inactive
4,COc1ccc(NC(=O)Nc2ccc3c(c2)CC(=O)N([C@H](C)CO)C[C@@H](C)[C@H](CN(C)C(=O)Nc2cccc4ccccc24)O3)cc1,inactive
5,C[C@@H]1CN([C@H](C)CO)C(=O)c2cc(NC(=O)Nc3ccc(C(F)(F)F)cc3)ccc2O[C@@H](C)CCCCO[C@@H]1CN(C)CC1CCCCC1,active
6,O=C([O-])c1ccccc1-c1c2cc(I)c(=O)c(I)c-2oc2c(I)c([O-])c(I)cc12.[Na+].[Na+],inactive
7,COc1ccc(S(=O)(=O)Nc2ccc3c(c2)C(=O)N([C@@H](C)CO)C[C@@H](C)[C@@H](CN(C)C(=O)Nc2ccc(C(F)(F)F)cc2)OCCCC[C@@H](C)O3)cc1,inactive
8,CC(=O)N1CCc2nc(N)sc2C1,inactive
9,COCC(=O)N1C[C@@H](C(=O)N2CCCO2)C[C@@H]2OCC[C@@H]21,inactive
10,c1ccc(CNc2nn[nH]n2)cc1,inactive
11,CC1(C)OC2CC3C4CCC5=CC(=O)CCC5(C)C4(F)C(O)CC3(C)C2(C(=O)CCl)O1 (stereo unspecified),inactive
12,COc1ccc(S(=O)(=O)Nc2ccc3c(c2)C(=O)N([C@H](C)CO)C[C@H](C)[C@H](CN(C)Cc2ccc(Cl)c(Cl)c2)O3)cc1,inactive
13,C[C@@H]1CCCCO[C@H](CN(C)C(=O)Nc2cccc3ccccc23)[C@H](C)CN([C@H](C)CO)C(=O)c2cc(NS(=O)(=O)c3ccc(Cl)cc3)ccc2O1,inactive
14,COc1ccc(S(=O)(=O)N[C@H]2C=C[C@H](CC(=O)N3CCC(Cc4ccccc4)CC3)O[C@H]2CO)cc1,inactive
15,C[C@@H]1CN([C@H](C)CO)C(=O)c2cc(NS(C)(=O)=O)ccc2O[C@@H]1CN(C)Cc1ccc(C(=O)O)cc1,inactive
16,C[C@@H]1CCCCO[C@@H](CN(C)C(=O)NC2CCCCC2)[C@H](C)CN([C@@H](C)CO)C(=O)c2cc(NC(=O)Cc3ccccc3)ccc2O1,inactive
17,Cc1ccc(S(=O)(=O)Nc2ccc3c(c2)C(=O)N([C@H](C)CO)C[C@@H](C)[C@H](CN(C)S(=O)(=O)c2ccc(Cl)cc2)OCCCC[C@@H](C)O3)cc1,inactive
18,COc1ccc(S(=O)(=O)Nc2ccc3c(c2)C(=O)N([C@H](C)CO)C[C@@H](C)[C@@H](CN(C)Cc2ccc(-c4ccccc4)cc2)O3)cc1,active
19,C[C@H]1CCCCO[C@@H](CN(C)S(=O)(=O)c2ccc(F)cc2)[C@@H](C)CN([C@@H](C)CO)C(=O)c2cc(NS(=O)(=O)c3cn(C)cn3)ccc2O1,inactive
20,NCC[C@H]1CC[C@@H](NC(=O)c2ccccc2F)[C@@H](CO)O1,inactive
21,Nc1ncnc2c1ncn2[C@@H]1O[C@H](CO)[C@@H](O)[C@@H]1O,inactive

row,Structure (SMILES),cytotoxicity call
1,NC1CCN(Cc2ccccc2)CC1,inactive
2,COCC#Cc1ccc2c(c1)O[C@@H](CN(C)Cc1ccc3c(c1)OCO3)[C@H](C)CN([C@@H](C)CO)S2(=O)=O,inactive
3,C(=N\c1nnc2nc[nH]n12)/c1ccco1,inactive
4,C[C@H](CO)N1C[C@H](C)[C@H](CN(C)CC2CCCCC2)OCCCC[C@H](C)Oc2ccc(NS(=O)(=O)c3ccc(Cl)cc3)cc2C1=O,inactive
5,Cc1c2oc3c(C)ccc(C(=O)OC(C)C4NC(=O)C(C(C)C)N(C)C(=O)CN(C)C(=O)C5CCCN5C(=O)C(C(C)C)NC4=O)c3nc-2c(C(=O)OC(C)C2NC(=O)C(C(C)C)N(C)C(=O)CN(C)C(=O)C3CCCN3C(=O)C(C(C)C)NC2=O)c(N)c1=O (stereo unspecified),inactive
6,C[C@H](CO)N1C[C@H](C)[C@@H](CN(C)Cc2ccccc2)Oc2ccc(NC(=O)Nc3ccc(C(F)(F)F)cc3)cc2C1=O,active
7,NC(=O)c1ccc([N+](=O)[O-])cc1Cl,inactive
8,CC(C)NC(=O)Nc1ccc2c(c1)C(=O)N([C@@H](C)CO)C[C@@H](C)[C@@H](CN(C)S(=O)(=O)c1ccc(F)cc1)O2,inactive
9,C[C@H]1CN([C@@H](C)CO)C(=O)c2c(c3ccccc3n2C)-c2ccccc2CO[C@@H]1CN(C)Cc1ccccc1,inactive
10,COc1ccc2[nH]c(=O)[nH]c(=O)c2c1,inactive
11,C[C@H]1CCCCO[C@@H](CN(C)Cc2ccncc2)[C@@H](C)CN([C@@H](C)CO)C(=O)c2cc(NC(=O)C3CCCCC3)ccc2O1,inactive
12,CCNC(=S)N1CCC[C@H](C(N)=O)C1,inactive
13,C[C@@H]1CN([C@H](C)CO)C(=O)c2cccc(NC(=O)Nc3ccccc3)c2O[C@@H]1CN(C)C(=O)Nc1cccc2ccccc12,inactive
14,C[C@@H]1CN([C@@H](C)CO)C(=O)c2cc(NC(=O)Nc3ccccc3)ccc2O[C@@H](C)CCCCO[C@H]1CN(C)S(=O)(=O)c1ccccc1F,inactive
15,C[C@@H]1CN([C@H](C)CO)C(=O)c2cc(NC(=O)Cc3ccccc3)ccc2O[C@@H](C)CCCCO[C@H]1CN(C)Cc1ccc(Cl)c(Cl)c1,active
16,C[C@@H]1CN([C@@H](C)CO)C(=O)c2cc(NS(=O)(=O)c3cccs3)ccc2O[C@@H]1CN(C)Cc1ccncc1,inactive
17,C[C@@H]1CCCCO[C@@H](CN(C)C(=O)c2ccccc2)[C@H](C)CN([C@H](C)CO)C(=O)c2cc(NC(=O)Nc3ccc(C(F)(F)F)cc3)ccc2O1,inactive
18,Cc1ccc(S(=O)(=O)Nc2ccc3c(c2)C(=O)N([C@H](C)CO)C[C@H](C)[C@@H](CN(C)C(=O)Nc2ccc(F)cc2)OCCCC[C@H](C)O3)cc1,inactive
19,O=C(/C=C/c1cccc(-c2cn(-c3cccc(C(=O)N4CCC5(CC4)C(=O)NCN5c4ccccc4)c3)nn2)c1)NO,inactive
20,COc1ccccc1C(=O)Nc1ccc2c(c1)C(=O)N(C)[C@@H]1CC[C@H](CC(=O)NCc3ccc(Cl)c(Cl)c3)O[C@@H]1CO2,inactive
